Measured values from ChEMBL document CHEMBL3988442, “University of Dundee, Small-Polar-MMV Screening Library” (2021).
Several values for one entry are separate records, joined by “and”; a condition that tells them apart may be missing. Equal values may be shown once. About 290 (0.85%) of roughly 34,000 compounds showed an effect of 50% or more. Many of the other results were omitted from the sample, so strong results are more common in it than they were.

Test system: Plasmodium falciparum
Assay: Plasmodium falciparum sporozoite viability assay
Assay type: functional, organism-based
Design: scale not given: in the data most compounds retested in dose-response had high values

SMILES	Percent Effect [%]	Percent Effect (10 mM as filed; unlikely as a test dose)
Cc1noc(CN(CCc2cccs2)Cc2cccc(C#N)c2)n1	–	-26.23% and -21.92%
c1coc(-c2noc(CN3CCc4c(ncn4C4CC4)C3)n2)c1	–	9.104% and 3.38%
Cc1[nH]/c(=N\C(=O)c2csc(NC3CCCC3)n2)sc1C	–	52.39% and 34.41%
CCOCC1CCCN(C(=O)NCc2ccc(-c3ccn[nH]3)cc2)C1 (stereo not given)	14.81	–
CC(C)Oc1ccc(CNC(=O)NCC(C)(C)C(N)=O)cc1F	-18.14	–
COCc1noc(-c2ccc(N3CCCCC3CO)nc2)n1 (stereo not given)	–	100.3% and 99.37% and 102%
CN(C)C(=O)CN1CCC2(CC1)CN(S(C)(=O)=O)Cc1ccccc1O2	-23.82	–
CCN1CC[C@@H]2OC[C@H](C(=O)NCc3cccs3)C[C@@H]2C1	18.4	–
COc1cc(NC(=O)c2ccc(F)cc2Cl)c(C(=O)N(C)C)cc1OC	-12.25	–
COC(=O)Nc1ccc(CNc2cncc(-n3cccn3)n2)cc1	-0.1023	–
CC(C(=O)Nc1ccnn1C(C)C)N1CCN(Cc2ccccc2)CC1 (stereo not given)	-6.509	–
CC1COCCN1C(=O)COc1ccc(Oc2ccccn2)cc1 (stereo not given)	–	62.7% and 63.29% and 47.53%
O=C1CN(c2ccc(CNC(=O)NCCO)cc2)CCN1	1.887	–
CCOC(=O)CSc1ccc(-c2nc(CC)no2)cn1	–	40.67% and 46.73%
Cn1ccc(C(=O)N2CCCC2c2[nH]ncc2C(N)=O)n1 (stereo not given)	3.652	–
Cc1nc(COc2ccc(N(C)S(C)(=O)=O)cc2)sc1C	–	53.33% and 78.78% and 74.56%
CN(C)C(=O)c1sc2ncccc2c1C1CNCCO1.Cl (stereo not given)	-1.679	–
Nc1nc2c(c3c1C(=O)NC3=O)CCCC2	–	-19.96% and -21.28%
Cc1c(C)n2c(SCC(=O)N3CCCCCC3)nnc2[nH]c1=O	–	-20.75% and -26.48%
CC(O)CNCc1ccc(OCc2ccc3c(c2)OCCO3)cc1.Cl (stereo not given)	–	88.95% and 91.02% and 83.06%
COCCN(C(=O)c1ccccn1)c1nc2c(s1)CCc1c-2cnn1C	–	80.83% and 57.64% and 71.31%
CN(C)C(=O)CN1CC[C@]2(CN(CC3CC3)C[C@H]2c2ccccc2)C1=O.O=C(O)C(F)(F)F	2.654	–
Cc1ccoc1C(=O)NC1CCN(C(=O)Nc2ccccn2)CC1	4.048	–

SMILES	Percent Effect [%]	Percent Effect (10 mM as filed; unlikely as a test dose)
COc1c(CNCc2ccc3c(c2)OCCO3)c(C(C)C)nn1C	14.99	–
COCc1cncc2c1CCN(C(=O)c1ccc(C#N)cc1)C2.O=C(O)C(F)(F)F	7.706	–
Cl.c1cnc(N2CCCC(NCc3cccc4c3OCCO4)C2)nc1 (stereo not given)	-3.04	–
CC(=O)NC1CCCN(C(=O)Nc2cccnc2-n2cccn2)C1 (stereo not given)	-4.732	–
COc1ncccc1NC(=O)C1CC1	5.184	–
Cn1nc(CNC(=O)c2ccc(OC(F)(F)F)cc2)c2c1CCOC2	-1.164	–
NC(=O)CN1CCCC(c2ccnc(Nc3ncccn3)c2)C1 (stereo not given)	–	24.34% and 12.28% and 9.246%
CC(C)(C)n1ncc2c(=O)n(CC(=O)NCc3ccccc3)cnc21	–	92.95% and 84.04%
Cn1ncc2c1CCCC2NCc1ccc(Cl)s1 (stereo not given)	–	-1.156% and -7.705% and -11.46%
O=C(Nc1cc(-c2ccccc2)on1)N1CCN(CCO)CC1	–	64.88% and 38.14%
CN(C)CCNC(=O)C1Cc2nc(-c3ccccc3)sc2N1CC1CC1.O=C(O)C(F)(F)F (stereo not given)	–	63.41% and 51.04% and 49.77%
Cc1cc(C)n(C2CN(CC(=O)N(C)Cc3ccc(C)o3)C2)n1	-8.906	–
CC(=O)NC1CCCN(C(=O)NCc2cc[nH]n2)C1 (stereo not given)	-1.899	–
COc1ccc(NC(=O)NC(C)c2nc[nH]n2)cc1 (stereo not given)	–	-24.45% and -7.709% and -11.14%
c1cc(-c2noc(CN3CCc4c(ncn4C4CC4)C3)n2)cs1	–	83.48% and 80.24%
CC1=N[C@@]2(CC[C@@H]3CN(C(=O)NCCc4ccccc4)C[C@@H]32)C(=O)N1	2.735	–
O=C(c1ccc(C2CCCO2)s1)N1CCN(c2ccccc2F)CC1 (stereo not given)	–	80.46% and 89.28% and 82.47%
CC(=O)N1CCOC(c2cc(N3CC(O)C3)nc(C)n2)C1 (stereo not given)	-19.49	–
c1csc(-c2noc(CN3CCCC3Cn3cccn3)n2)c1 (stereo not given)	–	-21.92% and -8.385% and -5.28%
O=C(NCC1CC1)C1CN(C(=O)NC2CCCC2)Cc2cncn2C1 (stereo not given)	10.46	–
Cc1noc(C)c1C(=O)N1C[C@@H]2CN(Cc3cccnc3)CCO[C@@H]2C1	-15.82	–
O=C(c1ccncc1)N1CCc2[nH]nc(Nc3ccccc3)c2C1	-2.217	–
